SMILES strings stand for the structures. The whole screen tested about 320,000 compounds, of which about 740 (0.23%) were called active. Another 2% or so got no clear call; they are omitted. Calls follow the shape of the dose curve; as a rule, active = well fitted activation curve with a large enough effect; inconclusive = small, poorly fitted or top-dose-only effect; inactive = no such curve, though single readings can be large or run the other way. For the sample, actives were picked, then their nearest neighbours and some compounds at random.
Potency is read from the fitted curve at half-maximal effect.

This assay can be described thus: qHTS Assay for Small Molecule Inhibitors of Mitochondrial Division or Activators of Mitochondrial Fusion. Also: nearly all actives have a fitted effect of over 45% in size.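 As to growth rescue (activation): temperature-sensitive fusion mutants such as fzo1-1 at 37 °C on non-fermentable ethanol glycerol medium; % of control where 0% means no effect.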 The settings on record: S. cerevisiae fusion-defective mutant growth rescue, CellTiterGlo 48 h; series mostly up to 46.1 µM; growth rescue (activation): at the top concentration. Summed up:
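Luminescent cell viability in 1536-well qHTS format served as the measure of rescued growth in ts fusion-mutant S. cerevisiae cultured on non-fermentable YPEG for 48 hours at 37C.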
In general terms: Quantitative high-throughput screening tests each substance at several concentrations.
Take `Cc1cc(F)ccc1S(=O)(=O)Nc1ncnc2scc(-c3ccc(F)cc3)c12`: the “growth rescue (activation)” value is -7.34% (inactive).

On to `CN(C)c1ccc(C(CNC(=O)c2ccc(F)cc2)c2c[nH]c3ccccc23)cc1` (configuration not stated), for which the Potency was 15.8 µM (active).

As for `CCC1=Nc2cc(C(=O)NCCN3CCCC3)ccc2Sc2ccc(C)cc21`, the “growth rescue (activation)” value was -11.8% (inactive).

Take `O=S(=O)(Nc1ccc2nc(N3CCOCC3)sc2c1)c1ccccc1`: the “growth rescue (activation)” value was 9.86% (inactive).

For the compound `Cc1ccc(N2CCN(/N=C/c3cccs3)CC2)cc1`, the “growth rescue (activation)” value was -2.37% (inactive).

In the case of `COc1ccc(C2CC(=O)Nc3c2c(=O)nc2c(C)cccn32)cc1OC` (configuration not stated), the “growth rescue (activation)” value was -1.37% (inactive).

With `NC(N)=Nc1nc2ccc(Br)cc2c(=O)[nH]1`, the “growth rescue (activation)” value was 3.53% (inactive).

For the compound `O=C(c1ccc(C(F)(F)F)cc1)C1CCCN(C(=O)c2csnn2)C1` (configuration not stated), the “growth rescue (activation)” value was 2.59% (inactive).

Take `NS(=O)(=O)c1cccc(NC(=O)CSc2nc3ccccc3n2-c2ccccc2)c1`: the “growth rescue (activation)” value was -0.391% (inactive).

Consider `COC(=O)c1c(C(=O)OC)c2n(c1C)CCS2`, for which the “growth rescue (activation)” value was -0.353% (inactive).

As for `COC(=O)C(C)N=Cc1ccccc1` (configuration not stated), the “growth rescue (activation)” value was 1.48% (inactive).

As to `O=c1c(Cl)c(NCc2ccc(F)cc2Cl)cnn1C12CC3CC(CC(C3)C1)C2`, the “growth rescue (activation)” value is 3.54% (inactive).

For the compound `O=C(CN1C(=O)S/C(=C\c2ccccc2F)C1=O)NCCCn1ccnc1`, the “growth rescue (activation)” value was 0.524% (inactive).

Turning to `CCOc1ccc(-n2nc3ccc(NC(=O)c4ccc(OC)c(Cl)c4)cc3n2)cc1`, the “growth rescue (activation)” value is -4.29% (inactive).

Regarding `COc1ccc(NS(=O)(=O)c2ccc(C)c(C(=O)N(C)Cc3ccc(OC)cc3OC)c2)cc1`, the “growth rescue (activation)” value is 3.44% (inactive).

Turning to `CCC1=Nc2cc(C(=O)NCCCOC(C)C)ccc2Sc2ccc(C)cc21`, the “growth rescue (activation)” value is 0.504% (inactive).

With `CCOc1ccc(/C=N/OCC(=O)NCc2cccs2)cc1`, the “growth rescue (activation)” value was -9.69% (inactive).

As to `CCN1C(=O)[C@@H]2[C@@H](c3ccc(-c4cccc(Cl)c4)cc3)N3CCC[C@@]3(C(=O)OC)[C@@H]2C1=O`, the “growth rescue (activation)” value was 21.1% (inactive).

On to `CCN(C(=O)CN1CCN(Cc2ccccc2)CC1)c1c(N)n(Cc2ccccc2)c(=O)[nH]c1=O`, for which the “growth rescue (activation)” value was -42.3% (inactive).

Regarding `CCN(CC)c1ccc(NC(=O)CN2CCN(CC(=O)Nc3ccc(Cl)cc3)CC2)cc1`, the “growth rescue (activation)” value was 1.98% (inactive).

For `O=C(CCNC(=O)c1ccccc1)Nc1nc2ccccc2s1`, the “growth rescue (activation)” value is -3.72% (inactive).

For `Nc1ccc(Nc2cc(O)c3ncccc3c2)cc1`, the “growth rescue (activation)” value was -3.21% (inactive).

Regarding `COc1ccc([C@H]2CC(=O)C=C(c3ccc(CO)cc3)C2)cc1`, the “growth rescue (activation)” value is 10.6% (inactive).

`Cc1ccc(-n2c(SCC(=O)Nc3ncc(Cl)cc3Cl)nc3ccccc32)cc1`: the Potency was 15.8 µM (active).

For the compound `COC(=O)c1cc(S(=O)(=O)NCC2CCN(Cc3ccc(Cl)cc3)CC2)cn1C`, the “growth rescue (activation)” value was 4.02% (inactive).

Turning to `CCCCCc1ccc(-c2cn(Cc3ccc4ccccc4c3)nn2)cc1`, the “growth rescue (activation)” value was 1.57% (inactive).

`Cc1ccc(S(=O)(=O)N2CCCC(C(=O)N3CCN(C)CC3)C2)cc1` (configuration not stated): the “growth rescue (activation)” value is -0.935% (inactive).

For `CC(CN1CCOCC1)OC(=O)c1ccc(C(C)(C)C)cc1` (configuration not stated), the “growth rescue (activation)” value was 6.51% (inactive).

`CN(C)CCN=c1cc(-c2ccccc2)oc2ccc(Cl)cc12`: the “growth rescue (activation)” value is -3.04% (inactive).

For the compound `O=C1Nc2ccccc2/C1=C/c1ccnc2ccccc12`, the “growth rescue (activation)” value is 6.69% (inactive).

Take `CCCS(=O)(=O)N1CCCC(C(=O)N2CCN(c3ccccc3)CC2)C1` (configuration not stated): the “growth rescue (activation)” value was -0.889% (inactive).

Consider `O=C(NC1CCCC1)C(c1ccco1)N(C(=O)c1ccco1)c1ccc(F)cc1` (configuration not stated), for which the “growth rescue (activation)” value is 0.928% (inactive).

Turning to `CS(=O)(=O)N1CCN=C1SCc1ccc(F)cc1`, the “growth rescue (activation)” value is 4.07% (inactive).

Take `Cc1nc2sc(C(=O)c3ccccc3)c(N)c2c2c1CCCC2`: the Potency is 14.1 µM (active).

As to `C=CCn1nc(-c2ccccc2)c2c(C)onc2c1=O`, the “growth rescue (activation)” value is 1.38% (inactive).

Turning to `CC1CCN(c2ccc(-c3ccc(NC(=O)c4ccco4)cc3)nn2)CC1`, the “growth rescue (activation)” value is 13.5% (inactive).

As for `COc1ccc(-c2c(-c3cc(OC)cc(OC)c3)n(C)c3ccc(-c4ccn[nH]4)cc23)cc1`, the Potency is 10 µM (active).

Turning to `Cc1ccc(NC(=O)c2cc([N+](=O)[O-])ccc2Cl)c(O)c1`, the “growth rescue (activation)” value was -3.88% (inactive).

As for `CCC(C)(C)n1nnnc1C(c1cccs1)N1CCN(c2nc3ccccc3s2)CC1` (configuration not stated), the Potency is 10 µM (active).

Regarding `CC(CN1CCOCC1)OC(=O)c1ccc(Cl)cc1Cl` (configuration not stated), the “growth rescue (activation)” value is -1.69% (inactive).

As for `C=CCn1c(CCNC(=O)c2ccccc2F)nnc1SCC(=O)Nc1ccc(OC)cc1`, the “growth rescue (activation)” value was -3.75% (inactive).

As to `Oc1ccc(Cn2cc[nH]c2=S)cc1`, the “growth rescue (activation)” value was -1.97% (inactive).

For the compound `CCc1ccc[n+](-c2nc([O-])sc2C=O)c1`, the “growth rescue (activation)” value was -6.48% (inactive).

For the compound `COc1cc(C2NC(=O)NC(c3ccccc3)=C2C(C)=O)c(Br)cc1OCC(N)=O` (configuration not stated), the “growth rescue (activation)” value was 2.71% (inactive).

`O=C(COC(=O)c1ccccc1NC(=O)c1ccco1)Nc1ccc2c(c1)OC(F)(F)O2`: the “growth rescue (activation)” value is -3.36% (inactive).

Turning to `COC(=O)c1c(NC(=O)c2cccs2)sc2c1CCCC2`, the Potency was 14.1 µM (active).

For the compound `CC(=O)Nc1ccc(S(=O)(=O)NCCc2ccccc2)cc1`, the “growth rescue (activation)” value was -2.71% (inactive).

On to `CN(C)c1nc(N)nc(CSc2nnnn2-c2cccc3ccccc23)n1`, for which the “growth rescue (activation)” value is 3.52% (inactive).

For the compound `CC1(C)CC2CC(C)(CN2c2ncnc3ccc(Br)cc23)C1` (configuration not stated), the Potency is 15.8 µM (active).

In the case of `CCCC(C)C(=O)OCC(=O)Nc1c(Br)cc(C)cc1Br` (configuration not stated), the “growth rescue (activation)” value was 0.339% (inactive).

Regarding `CC(=O)c1cccc(NC(=O)C2CCCN2S(=O)(=O)c2cccc3nsnc23)c1` (configuration not stated), the “growth rescue (activation)” value is -1.28% (inactive).

Turning to `O=C(c1ccc(S(=O)(=O)c2ccccc2)cc1)N1CCCCCC1`, the “growth rescue (activation)” value was 0.467% (inactive).

`COc1cc(OC)cc(C(=O)N[C@H](C(=O)Nc2nc3ccccc3[nH]2)C(C)C)c1`: the “growth rescue (activation)” value is -2.45% (inactive).

Turning to `Cc1cc(C(=O)Nc2nnc(C3CC3)s2)c(C)s1`, the “growth rescue (activation)” value is 8.28% (inactive).

Turning to `Cc1nnnn1/C(=C\c1ccccc1)C(=O)OCC(=O)N1CC2(C)CC1CC(C)(C)C2` (configuration not stated), the “growth rescue (activation)” value was -8.27% (inactive).

As for `CCCCCc1ccc(-c2ccc(C(=O)O)cc2)nc1`, the Potency is 15.8 µM (active).

Regarding `Cc1nc(COc2cc3oc(=O)cc(C)c3cc2Cl)cs1`, the “growth rescue (activation)” value was 3.56% (inactive).

Take `O=C1CN(C(=O)CN2C(=O)NC3(CCCCC3)C2=O)c2ccccc2N1`: the “growth rescue (activation)” value is -1.41% (inactive).

Take `C=CC1(C)CC(=O)C2(O)C(C)(O1)C(OC(C)=O)C(O)C1C(C)(C)CCC(O)C12C` (configuration not stated): the “growth rescue (activation)” value is -7.55% (inactive).

For `CC1CCN(C(=O)c2ccc(CSc3ccc(Cl)cc3)cc2)CC1`, the “growth rescue (activation)” value was 19.4% (inactive).

On to `COc1cccc(-n2c(=O)c3c(C)c(C(=O)N(C)C)sc3n(CC(=O)NCCc3ccc(OC)c(OC)c3)c2=O)c1`, for which the “growth rescue (activation)” value was -2.48% (inactive).

With `CCOC(=O)N1CCN(C(=O)COC(=O)c2cccc(S(C)(=O)=O)c2)CC1`, the “growth rescue (activation)” value is 1.09% (inactive).

In the case of `Cc1ccc(N2CCN(C3=NC(=O)/C(=C\c4cccs4)S3)CC2)cc1`, the Potency is 22.4 µM (active).

On to `CC(=O)Nc1ccc(C(=O)Nc2cccc(S(=O)(=O)NC3=NCCC3)c2)cc1`, for which the “growth rescue (activation)” value is 0.424% (inactive).

As for `Cn1cc(CCC(=O)NCc2ccc3c(c2)OCO3)c2ccccc21`, the “growth rescue (activation)” value is 4.45% (inactive).

`Cc1cccc2cc3c(N)c(C(=O)N4CCCc5ccccc54)sc3nc12`: the Potency was 17.8 µM (active).

For `NC1CCN(O)C1=O` (configuration not stated), the “growth rescue (activation)” value is -8.2% (inactive).

The values are drawn from PubChem BioAssay AID485298 (National Center for Advancing Translational Sciences (NCATS), 2010).
